According to the OligoGym collection:

These sequences were tested against HDHD2 (assay: pooled miR-30 sensor sort-seq; sequence = guide strand). Details: shRNA.

Going from TAACAGGTCTTGCTTGCTCTCT to TTCCGCTCTAGTAAACTTCTGG, the sensor-assay potency score (higher = more potent) rises from -0.886 to 0.0507.

Going from TAACCTTTTAAGAGCTTCCTGT to TCAACTAGCAGCATGGGTCTGA, the sensor-assay potency score (higher = more potent) rises from -0.227 to 0.908.

First: TAAACTTCTGGCTGCAGTCAGA
Second: TTGCTATCAGAGGTGCTCCATC
The sensor-assay potency score (higher = more potent) of the first is lower: -0.973 for the first, -0.808 for the second.

First: TTTCTCAACCTTTCTAACAGGT
Second: TTCCTTTGAAATCAGGTAGTGC
The sensor-assay potency score (higher = more potent) of the first is higher: 0.329 for the first, -0.746 for the second.

These sequences were tested against HEATR8 in the same assay as above. Details: shRNA.

Going from TACCACTCCAGCACCGAGCTGA to TAACACACCCATGAGTTCCCGT, the sensor-assay potency score (higher = more potent) falls from -0.0285 to -0.71.

Going from TTCTTTATCATGGTCTTCTTTT to TTCACCACTTTCACCACCCAGC, the sensor-assay potency score (higher = more potent) rises from -1.04 to -0.301.

Going from TTCAGGTTCAGCTTGGAGGTGT to TAACAGGGTCTTCACACACTTC, the sensor-assay potency score (higher = more potent) falls from 0.381 to -1.46.

Compared with TTGAGTGATGGTCACGCTCAAA, TTCAACACAGAGACATTGGTGT is higher in sensor-assay potency score (higher = more potent): -1.7 for the first, 0.958 for the second.

Going from TTGAACTTGTGCTCCAGGTGGT to TTGGCGGTCTTCTCAGACCTGC, the sensor-assay potency score (higher = more potent) falls from 0.565 to -0.945.

First: AACATGACTGAGCACTTCCGGA
Second: TTGGTCTCTTCCTTATCTCTGG
The sensor-assay potency score (higher = more potent) of the first is lower: -0.961 for the first, -0.426 for the second.

These sequences were tested against HECTD1 in the same assay as above. Details: shRNA.

Compared with TTTACTTCGAATACAATCTATA, TAAGTCCTCATCATCATCGAGC is higher in sensor-assay potency score (higher = more potent): -1.13 for the first, -0.93 for the second.

First: TAGCACATAATCATCATCCCAT
Second: TGCATCAGTAGCATCAACCTTG
The sensor-assay potency score (higher = more potent) of the first is higher: 0.659 for the first, 0.0486 for the second.

Going from TAAGAGGTCGTTGTGAAGCTGC to TTAACTTTCGAATTAACGCAAC, the sensor-assay potency score (higher = more potent) falls from -0.0408 to -1.04.

Going from TAGAGTTGAACAACCAGTGGTA to TCGAATACAATCTATAAGCTGC, the sensor-assay potency score (higher = more potent) falls from 0.312 to 0.194.

Compared with TTAATTGTTCACACCAGTCTGG, TTGCGTACAACCGTGAGCCTGG is higher in sensor-assay potency score (higher = more potent): -0.677 for the first, 0.726 for the second.

TTGACTACAATCTTGTTTCATA was tested, and the sensor-assay potency score (higher = more potent) was -0.725.

These sequences were tested against HEPH in the same assay as above. Details: shRNA.

Compared with TTTCTGTGCACACATGTTCAGC, TTGCGTCGTAGCTTTCTCTGTC is higher in sensor-assay potency score (higher = more potent): -0.645 for the first, 0.593 for the second.

Compared with TTGTCAGACTTTAAGAAGCTGG, TATCCTCTGAAAGCAGTCGGAA is lower in sensor-assay potency score (higher = more potent): -0.791 for the first, -1.21 for the second.

Going from TAGTAGATTCTAGCACTCCATG to TATAGTAGATTCTTGCAGCTTG, the sensor-assay potency score (higher = more potent) rises from -1.17 to 0.849.

First: TAGCTTTCTCTGTCGATGTTGG
Second: TGATATAGTAGATTCTTGCAGC
The sensor-assay potency score (higher = more potent) of the first is lower: -0.344 for the first, -0.0504 for the second.

AATGTAACCATAACTGTCCTTC was tested, and the sensor-assay potency score (higher = more potent) was -0.181.
